Screening data from PubChem BioAssay.
PAFAH1B2 inh: PAFAH1B2 (human) inhibition; P68402; recombinant PAFAH1B2, FP-rhodamine activity probe, fluorescence polarization; inhibition, % at 3.39 µM; actives 1.2% (n = 340,000); AID 492953;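 active means inhibition above the mean of all tested compounds plus 3 SD, cut at about 24% in these data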;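 further: 0% = enzyme with DMSO and 100% = wells lacking PAFAH1B2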
PAFAH1B3 FP inh: blocks human PAF acetylhydrolase 1B catalytic subunit 3; inhibition, % at 3.39 µM; AID 492972; actives 0.28% (n = 340,000); Q15102; recombinant PAFAH1B3, FP-rhodamine probe, fluorescence polarization;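 active means inhibition above the screen-wide average of all tested compounds plus 3 SD, cut at about 25% in these data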;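 further: 0% = enzyme with DMSO only and 100% = wells lacking PAFAH1B3 protein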
pPAFAH FP inh: pPAFAH (human) enzyme inhibition | inhibition, % at 3.39 µM | actives 1.5% (n = 330,000) | Q13093 | recombinant pPAFAH, FP-rhodamine probe fluorescence polarization | AID 463082;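 active means inhibition above the mean inhibition across the screen plus 3 SD, cut at about 25% in these data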;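 further: inhibitors block binding of the rhodamine activity-based probe so polarization drops; 0% = enzyme with DMSO and 100% = wells lacking pPAFAH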
PAFAH2 inh: PAFAH2 (human) inhibition. recombinant PAFAH2, FP-rhodamine activity probe, fluorescence polarization. inhibition, % at 3.39 µM. actives 0.99% (n = 340,000). AID 492956;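 active means inhibition above the mean over all tested compounds plus 3 SD, cut at about 30% in these data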;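 further: inhibitors block probe labeling of enzyme so polarization drops; 0% = enzyme with DMSO and 100% = wells lacking PAFAH2 protein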
eLon inh: inhibits E. coli Lon protease; actives 0.42% (n = 360,000); AID 602123; purified E. coli Lon protease, fluorescence polarization; inhibition, % at 7.94 µM; P0A9M0; in the data active means inhibition above about 13%, passing the limit was not always enough;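 further: 0% = enzyme with probe and DMSO and 100% = no enzyme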
Target sequence (P0A9M0 whole entry, looked up): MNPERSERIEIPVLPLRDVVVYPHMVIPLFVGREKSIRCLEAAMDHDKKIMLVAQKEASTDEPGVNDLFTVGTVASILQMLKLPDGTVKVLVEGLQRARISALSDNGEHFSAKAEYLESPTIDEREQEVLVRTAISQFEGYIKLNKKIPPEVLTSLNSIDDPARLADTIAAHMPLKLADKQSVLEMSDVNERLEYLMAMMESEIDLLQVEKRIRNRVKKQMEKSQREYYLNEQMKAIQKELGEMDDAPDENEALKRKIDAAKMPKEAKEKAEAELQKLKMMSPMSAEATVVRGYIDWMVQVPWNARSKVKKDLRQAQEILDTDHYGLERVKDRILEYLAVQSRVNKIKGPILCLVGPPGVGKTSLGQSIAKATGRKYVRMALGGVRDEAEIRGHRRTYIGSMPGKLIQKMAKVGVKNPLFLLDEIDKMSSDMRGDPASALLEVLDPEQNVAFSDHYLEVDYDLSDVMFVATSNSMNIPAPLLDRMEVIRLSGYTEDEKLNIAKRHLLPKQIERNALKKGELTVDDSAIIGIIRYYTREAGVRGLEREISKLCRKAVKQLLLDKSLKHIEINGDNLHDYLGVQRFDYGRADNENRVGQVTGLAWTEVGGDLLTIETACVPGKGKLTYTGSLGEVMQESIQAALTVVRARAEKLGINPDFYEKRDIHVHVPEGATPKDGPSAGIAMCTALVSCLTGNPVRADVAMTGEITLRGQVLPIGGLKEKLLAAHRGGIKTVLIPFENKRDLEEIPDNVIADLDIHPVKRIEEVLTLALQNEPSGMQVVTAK
Rin1-Abl PPI inh: blocks binding of human Rin1 to Abl; TR-FRET Rin1/Abl binding, biochemical; inhibition, % at 7.35 µM; actives 0.4% (n = 360,000); AID 588664; in the data active means inhibition above about 5%, passing the limit was not always enough
PAFAH2 confirm: confirmation of human PAFAH2 inhibitors | recombinant PAFAH2, FP-rhodamine activity probe, fluorescence polarization | inhibition, % at 3.39 µM | shares compounds with PAFAH2 inh | actives 65% (n = 2,300);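 active means mean inhibition over three repeats above a set limit taken from the earlier primary screen, cut at about 30% in these data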;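 further: inhibitor blocks binding of rhodamine activity probe so polarization falls; 0% = enzyme with DMSO and 100% = wells lacking PAFAH2 protein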
Numbers without * were called inactive; / = no result shown. Hits are enriched below; roughly 3.1% of the tested compounds scored in any of these assays.

SMILES	PAFAH1B2 inh	PAFAH1B3 FP inh	pPAFAH FP inh	PAFAH2 inh	eLon inh	Rin1-Abl PPI inh	PAFAH2 confirm
O=C(NC(=S)NNC(=O)c1ccccc1O)c1ccc([N+](=O)[O-])cc1	0	17	15	32*	-7	1	11
COc1ccccc1CNC(=O)C(=O)NCC1CCCN1S(=O)(=O)c1cc(C)ccc1C (configuration not stated)	/	/	/	/	-1	1	/
Cc1ccc(CS(=O)Cc2ccc(C(=O)N3CCN(c4ccccn4)CC3)o2)cc1 (configuration not stated)	1	5	7	-1	-1	2	/
O=C(COC(=O)c1cc(S(=O)(=O)N2CCOCC2)ccc1O)Nc1ccc2c(c1)OCO2	3	3	3	42*	-5	1	32*
COc1ccc(N(CC(=O)N2CCc3ccccc3C2)S(C)(=O)=O)cc1Cl	4	12	4	-1	3	3	/
Cc1csc(=O)n1CCC(=O)OCC(=O)Nc1ccc(F)c(F)c1F	-3	5	1	8	4	-1	/
CCCCNC(=O)c1ccccc1SCC(=O)NC1CCCCCCC1	5	5	0	36*	-25	2	28
Cc1cccc(NC(=O)C(=O)C2C(=O)Nc3ccccc32)c1 (configuration not stated)	7	1	-2	36*	0	-4	29
CC(C)c1ccc(NC(=O)COC(=O)C2CC3C=CC2C3)cc1 (configuration not stated)	2	-1	24	44*	10	0	24
O=C(COC(=O)c1cccs1)Nc1ccccc1C(F)(F)F	-6	-2	14	77*	3	1	54*
O=C(COC(=O)c1ccccc1Br)NC1CCCC1	6	4	7	52*	-5	1	35*
COc1cccc(CC(=O)Nc2cc(S(=O)(=O)N3CCCCC3)ccc2C)c1	0	6	2	-4	-5	-1	/
O=C(NCCc1ccc(C(F)(F)F)cc1)C1CCC(=O)N(CCCc2ccccc2)C1 (configuration not stated)	11	1	12	53*	-4	-8	53*
COc1ccc(NC(=O)COC(=O)C2CCCCC2)c([N+](=O)[O-])c1	4	1	6	30*	3	-4	20
CCc1ccc(NC(=O)COC(=O)/C=C/c2ccco2)cc1	2	3	15	73*	14	4	73*
C=CCC[C@@H](Cc1ccc(F)cc1)C(=O)OC[C@H](C)NC(=O)[C@@H](CC=C)CC(=O)N(CCO)Cc1ccccc1	3	3	5	0	8	-4	/
C[C@@H]1CNC(=O)c2c(C(=O)N[C@@H](Cc3c[nH]c4ccccc34)C(=O)OC(C)(C)C)ncn21	/	/	/	/	-3	-2	/
O=C(Nc1ccccc1)Nc1cccc(Cl)c1Cl	-2	-11	-5	-10	-2	0	/
COCCNc1nc(C)cc(-c2cc(C(=O)NCc3ccccc3)on2)n1	-1	-1	3	3	-9	4	/
NC(=O)COC(=O)c1ccccc1SCC(=O)NC1CCCCCC1	-2	1	4	61*	-11	1	49*
O=C(Nc1nnc([C@H]2C[C@H](O)[C@@H](CO)O2)s1)Nc1cccc(Cl)c1Cl	/	/	/	/	1	-2	/
Cc1ccc(S(=O)(=O)N2CCOCC2)cc1C(=O)Nc1cc(S(=O)(=O)N2CCCCC2)ccc1O	7	8	/	30*	6	5	6
Cc1ccc(C(=O)O/N=C(\c2ccccc2)c2cccnc2)cc1	3	6	15	73*	9	-1	80*
COc1ccc(NC(=O)Nc2cc(C(=O)O)ccc2N2CC3CC(C2)c2cccc(=O)n2C3)c(OC)c1 (configuration not stated)	4	4	17	-2	3	4	/
CN(C)c1cccc(C(=O)OCC(=O)NC(=O)NCc2ccccc2)c1	2	10	6	-2	-5	0	/
SMILES	PAFAH1B2 inh	PAFAH1B3 FP inh	pPAFAH FP inh	PAFAH2 inh	eLon inh	Rin1-Abl PPI inh	PAFAH2 confirm
CC1(C)N=C(N)N=C(N)N1c1cccc(C#N)c1	4	11	/	5	-9	3	/
CCC1CN(S(=O)(=O)c2ccc3c(c2)NC(=O)CC(=O)N3)c2cc(Cl)ccc2O1 (configuration not stated)	11	5	2	45*	-9	2	20
CC(C)CN(C(=O)COC(=O)C12CC3CC(CC(Cl)(C3)C1)C2)c1c(N)n(Cc2ccccc2)c(=O)[nH]c1=O	12	4	6	-4	-7	1	/
Cc1ccc(C(=O)NNC(=O)c2ccc(Br)s2)cc1S(=O)(=O)N1CCOCC1	1	4	5	39*	-7	4	-4
N#Cc1ccc(C(=O)OCC(=O)NC2CCCC2)cc1	5	-1	3	0	-2	-1	/
OC[C@H]1O[C@@](CO)(O[C@H]2O[C@H](CO)[C@@H](O)[C@H](O)[C@H]2O)[C@@H](O[C@H]2O[C@H](CO)[C@@H](O)[C@H](O)[C@H]2O)[C@@H]1O	5	14	/	7	-14	0	/
C=CCNC(=S)N/N=C/c1ccc(-c2cc(Cl)ccc2Cl)o1	4	9	-1	0	-5	0	/
O=C(COC(=O)c1c[nH]c2ccccc12)Nc1ccc([N+](=O)[O-])cc1	-1	8	4	73*	-10	1	73*
O=C(COC(=O)C12CC3CC(CC(O)(C3)C1)C2)Nc1ccc(Br)cc1F	0	4	1	30*	6	1	13
CCN(C(=O)COC(=O)c1ccc2c(c1)OCO2)c1ccc(F)cc1	10	5	8	14	0	1	/
Cc1ccccc1-c1nc(CS(=O)(=O)CC(=O)N2CCN(C)CC2)c(C)o1	0	12	5	-1	-14	2	/
CCN(CC)S(=O)(=O)c1ccc(O)c(C(=O)OCC(=O)NC2CCCC2)c1	6	7	7	19	-3	4	/
COc1cc(/C=C/C(=O)OCC(=O)N2CC(=O)Nc3ccccc32)ccc1O	5	6	-5	3	1	-1	/
COc1cccc(NC(=O)COC(=O)C2CCCCC2)c1	7	8	7	82*	3	-1	63*
COC(=O)c1noc(C)c1-c1ccnn1C(=O)c1ccc(C)cc1	-3	6	-3	54*	-10	2	33*
Cc1cc(C(=O)OCC(=O)NC(C)c2ccccc2)c(C)o1 (configuration not stated)	3	6	3	32*	4	-2	21
CCOC(=O)Cc1csc(NC(=O)c2ccc(N3CCOCC3)cc2[N+](=O)[O-])n1	-5	3	3	-1	-8	-3	/
O=C(NC1CCCCC1)C(c1cc2ccccc2o1)N1CCOCC1 (configuration not stated)	/	/	/	/	-9	1	/
COc1cccc(NC(=O)COC(=O)c2c(F)cccc2F)c1	6	7	4	57*	-1	1	30
CCc1cccc(CC)c1NC(=O)COC(=O)CC1c2ccccc2CCN1S(=O)(=O)c1ccccc1 (configuration not stated)	3	0	23	35*	-4	-4	21
C/C(=N\NC(=O)CN1CCN(S(=O)(=O)c2ccc(C)cc2)CC1)c1cccnc1	6	6	-4	5	-6	-1	/
